Measured values reported in PubChem BioAssay (NCI).
Compounds without any hit were thinned out: in the full panel of roughly 83,000, 20% have a hit.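 Note: values are percent growth. 100 is the growth of untreated cells, values between 100 and 0 indicate rising inhibition; between -100 and 0 indicates cell death.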 Values without a mark were called inactive. Calls of active or inactive are those of the source. How the source made its calls: active means growth percent below 10; inactive means the rest.

Tested on: BT-549 breast
Assay: NCI-60 one-dose screen, 48 h (100 = growth as untreated, 0 = no growth, -100 = all killed)
Details: 10 µM unless noted

SMILES | growth
CC1CC2Oc3ccc(Cl)cc3C(=O)N2O1 (stereo unspecified) | 105%
COc1cccc(C(=O)NCCNc2cc(-c3cn(-c4ccccc4)nc3-c3cccc(OC)c3)ccn2)c1 | 40.8%
CN(C)c1ccc(-c2ccc3[nH]c(=O)nc(-c4ccccc4)c3c2)cn1 | 41.9%
CCN(CC)CCCCCCNc1cc(OC)c(Cl)c2cccnc12 | 93.5%
NC(=N\N=C/c1ccccc1[N+](=O)[O-])/C(N)=N\N=C/c1ccccc1[N+](=O)[O-] | 116%
C[n+]1cc2cc(C(N)=O)[nH]c3c(=N)c(Cl)c(N)c1c23 | 78.9%
COc1ccc(C2=Nc3c(N)ncnc3NC(c3ccc4c(c3)OCO4)C2)cc1 (stereo unspecified) | 89%
CCN(CC)CCN1C(=O)c2c(c(C)c3c(oc4cc(O)ccc43)c2C)C1=O | 86.7%
O=C(Nc1ccccc1Cl)Oc1ccc(-c2ccccc2)cc1 | 113%
O=C1/C(=C/c2ccc(F)cc2)C=C(c2ccccc2)N1CCc1ccccc1 | 79.3%
Cc1cc(Cl)ccc1Nc1nc(C(F)(F)F)ccc1C(=O)N/N=C/c1ccc(N(C)C)cc1 | 34.9%
CCN1CCN(c2cc(C)nc(NCc3cc(Nc4ccnc5cc(Cl)ccc45)ccc3F)n2)CC1 | 98.6%
CCN(CC)CCN1CC(O)=C(c2nc(-c3ccc(Cl)cc3)cs2)C1=N | 49.9%
CC(=O)n1c(-c2ccc(Cl)cc2)nc2c(c1=O)C(c1ccc(Cl)cc1)c1sc3c(Cl)cccc3c1O2 (stereo unspecified) | -7.92% (active)
CCN(CC)CCn1nc2c3c(cccc3c1=O)-c1ccccc1-2 | 59.3%
Cc1cc(Cl)nc(NCc2cc(Nc3ccnc4cc(Cl)ccc34)ccc2F)n1 | 65.5%
O=C(NCCCNc1cc(-c2cn(-c3ccccc3)nc2-c2cccc(O)c2)ccn1)c1ccccc1 | 10.3%
COc1ccc(-c2cc(-c3cc(OC)ccc3OC)nc(SCC(=O)c3ccccc3)c2C#N)cc1 | 109%
Nc1cc2c3c(cccc3c1)C(=O)N(CCN1CCCC1)C2=O | 74.7%

SMILES | growth
COc1ccc(-c2csc(C3=C(O)CN(CCCN4CCCC4=O)C3=N)n2)cc1OC | 100%
CCCCn1c(=O)c2c(nc(NCCc3ccc(O)c(O)c3)n2CCC)n(CCCC)c1=O | 102%
N#C/C(=C/C=C/c1cccc(Cl)c1)S(=O)c1ccccc1 (stereo unspecified) | -69.3% (active)
O=C1OC(c2nc3ccccc3s2)=C/C1=C\c1ccc(O)cc1 | 111%
CC/C=C\CCC/C=C1/C(=O)C=C[C@@H]1C/C=C\CCCC(=O)O | 32.3%
CC(=O)C(C)Cc1cc2c(cc1C)C(C)(C)CCC2(C)C (stereo unspecified) | 95.5%
O=[N+]([O-])c1ccc(C2CC(c3ccccc3)=Nc3ccccc3S2)cc1 (stereo unspecified) | 95%
COc1ccc(-c2nc3c(c(=O)n2C(C)=O)C(c2ccc(Cl)cc2)c2sc4c(Cl)cccc4c2O3)cc1 (stereo unspecified) | -26.9% (active)
FC(F)(F)c1cc(Nc2ccc3cc(OCCCN4CCOCC4)ccc3n2)ccc1Cl | 87.9%
CC(C)CCC[C@@H](C)[C@H]1CC[C@H]2[C@@H](Nc3ccc(O)cc3)CCC[C@]12C | 113%
O=C(N/N=C/c1ccncc1)c1ccc(C(F)(F)F)nc1Nc1cccc(C(F)(F)F)c1 | 23.8%
COC(=O)[C@]12CC[C@@H](C)[C@H](C)[C@@H]1C1=CC[C@@H]3[C@@]4(C)C(C=O)=C[C@@](C)(COC(C)=O)[C@@H]4C(=O)C[C@@]3(C)[C@]1(C)CC2 | 32.4%
O=C(Nc1ccccc1)Nc1cccc(Oc2nnc(Cl)c3ccccc23)c1 | 47.7%
N#Cc1c(-c2ccccc2)cc(-c2ccc(Nc3nc(Nc4ccc(F)cc4)nc(Nc4ccc(F)cc4)n3)cc2)nc1N | 101%
CCn1c(C)nc2cc(C(N)=O)ccc21 | 111%
O=C(/C=C/c1ccco1)c1ccc(Nc2nc(Nc3ccc(F)cc3)nc(Nc3ccc(Cl)cc3)n2)cc1 | 78.7%
CC/C=C\C[C@H](O)C/C=C1/C(=O)C=C[C@@H]1C/C=C\CCCC(=O)OC | -20.6% (active)
N#Cc1c(-c2cccc(Cl)c2)cc(-c2cccc(Cl)c2)[nH]c1=O | 52.4%
O=C1CC(N2C(=O)/C(=C/C(Cl)=C\c3ccc([N+](=O)[O-])cc3)SC2=S)C(=O)N1c1ccc(O)cc1 (stereo unspecified) | -17.3% (active)

Tested on: MDA-MB-435 melanoma
Assay: as above
Details: 10 µM unless noted

SMILES | growth
CC1CC2Oc3ccc(Cl)cc3C(=O)N2O1 (stereo unspecified) | 105%
COc1cccc(C(=O)NCCNc2cc(-c3cn(-c4ccccc4)nc3-c3cccc(OC)c3)ccn2)c1 | 64.3%
CN(C)c1ccc(-c2ccc3[nH]c(=O)nc(-c4ccccc4)c3c2)cn1 | -11.9% (active)
CCN(CC)CCCCCCNc1cc(OC)c(Cl)c2cccnc12 | 14.7%
NC(=N\N=C/c1ccccc1[N+](=O)[O-])/C(N)=N\N=C/c1ccccc1[N+](=O)[O-] | 101%
C[n+]1cc2cc(C(N)=O)[nH]c3c(=N)c(Cl)c(N)c1c23 | 85.7%
COc1ccc(C2=Nc3c(N)ncnc3NC(c3ccc4c(c3)OCO4)C2)cc1 (stereo unspecified) | 94.2%
CCN(CC)CCN1C(=O)c2c(c(C)c3c(oc4cc(O)ccc43)c2C)C1=O | 72.9%
O=C(Nc1ccccc1Cl)Oc1ccc(-c2ccccc2)cc1 | 101%
O=C1/C(=C/c2ccc(F)cc2)C=C(c2ccccc2)N1CCc1ccccc1 | 65.4%
Cc1cc(Cl)ccc1Nc1nc(C(F)(F)F)ccc1C(=O)N/N=C/c1ccc(N(C)C)cc1 | 43.7%
CCN1CCN(c2cc(C)nc(NCc3cc(Nc4ccnc5cc(Cl)ccc45)ccc3F)n2)CC1 | 50.7%
CCN(CC)CCN1CC(O)=C(c2nc(-c3ccc(Cl)cc3)cs2)C1=N | -62.4% (active)
CC(=O)n1c(-c2ccc(Cl)cc2)nc2c(c1=O)C(c1ccc(Cl)cc1)c1sc3c(Cl)cccc3c1O2 (stereo unspecified) | -19.6% (active)
CCN(CC)CCn1nc2c3c(cccc3c1=O)-c1ccccc1-2 | 39.7%
Cc1cc(Cl)nc(NCc2cc(Nc3ccnc4cc(Cl)ccc34)ccc2F)n1 | 41.2%
O=C(NCCCNc1cc(-c2cn(-c3ccccc3)nc2-c2cccc(O)c2)ccn1)c1ccccc1 | -10.5% (active)
COc1ccc(-c2cc(-c3cc(OC)ccc3OC)nc(SCC(=O)c3ccccc3)c2C#N)cc1 | 103%
Nc1cc2c3c(cccc3c1)C(=O)N(CCN1CCCC1)C2=O | 48.7%

SMILES | growth
COc1ccc(-c2csc(C3=C(O)CN(CCCN4CCCC4=O)C3=N)n2)cc1OC | 116%
CCCCn1c(=O)c2c(nc(NCCc3ccc(O)c(O)c3)n2CCC)n(CCCC)c1=O | 82.6%
N#C/C(=C/C=C/c1cccc(Cl)c1)S(=O)c1ccccc1 (stereo unspecified) | -35.4% (active)
O=C1OC(c2nc3ccccc3s2)=C/C1=C\c1ccc(O)cc1 | 102%
CC/C=C\CCC/C=C1/C(=O)C=C[C@@H]1C/C=C\CCCC(=O)O | 5.08% (active)
CC(=O)C(C)Cc1cc2c(cc1C)C(C)(C)CCC2(C)C (stereo unspecified) | 104%
O=[N+]([O-])c1ccc(C2CC(c3ccccc3)=Nc3ccccc3S2)cc1 (stereo unspecified) | 103%
COc1ccc(-c2nc3c(c(=O)n2C(C)=O)C(c2ccc(Cl)cc2)c2sc4c(Cl)cccc4c2O3)cc1 (stereo unspecified) | 0.072% (active)
FC(F)(F)c1cc(Nc2ccc3cc(OCCCN4CCOCC4)ccc3n2)ccc1Cl | 35%
CC(C)CCC[C@@H](C)[C@H]1CC[C@H]2[C@@H](Nc3ccc(O)cc3)CCC[C@]12C | 100%
O=C(N/N=C/c1ccncc1)c1ccc(C(F)(F)F)nc1Nc1cccc(C(F)(F)F)c1 | 36.4%
COC(=O)[C@]12CC[C@@H](C)[C@H](C)[C@@H]1C1=CC[C@@H]3[C@@]4(C)C(C=O)=C[C@@](C)(COC(C)=O)[C@@H]4C(=O)C[C@@]3(C)[C@]1(C)CC2 | 50.5%
O=C(Nc1ccccc1)Nc1cccc(Oc2nnc(Cl)c3ccccc23)c1 | 48.6%
N#Cc1c(-c2ccccc2)cc(-c2ccc(Nc3nc(Nc4ccc(F)cc4)nc(Nc4ccc(F)cc4)n3)cc2)nc1N | 105%
CCn1c(C)nc2cc(C(N)=O)ccc21 | 131%
O=C(/C=C/c1ccco1)c1ccc(Nc2nc(Nc3ccc(F)cc3)nc(Nc3ccc(Cl)cc3)n2)cc1 | 88.5%
CC/C=C\C[C@H](O)C/C=C1/C(=O)C=C[C@@H]1C/C=C\CCCC(=O)OC | 4.45% (active)
N#Cc1c(-c2cccc(Cl)c2)cc(-c2cccc(Cl)c2)[nH]c1=O | 0.951% (active)
O=C1CC(N2C(=O)/C(=C/C(Cl)=C\c3ccc([N+](=O)[O-])cc3)SC2=S)C(=O)N1c1ccc(O)cc1 (stereo unspecified) | -12% (active)
